# Only some compounds are listed: those with a hit (about 3.4% of all), similar ones and a draw of the others.
# TEAD-YAP block = TEAD-YAP interaction inhibition, primary screen, TEAD-YAP interaction inhibitor project, luminescence, HEK-TIYL cells. AID 1259422, 2018. hit rate 1.4% among 640,000. TEAD-Gal4/YAP UAS-luciferase luminescence. inhibition, % at 9.12 µM; in the data active = inhibition above about 32%;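 note: 0% = median of test compound wells and 100% = reference inhibitor wells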
# MITF inh = MITF inhibitors, primary screen, biochemical, AlphaScreen, human; AID 1259374, 2018; AlphaScreen MITF homodimerization, bead proximity signal; inhibition, % at 2.6 µM; hit rate 0.91% among 650,000; Microphthalmia-associated transcription factor (Homo sapiens), O75030; in the data active = inhibition above about 50%;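 note: 0% = vehicle wells with protein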
# FBW7 activator = FBW7 E3 ligase activators, primary screen, biochemical, AlphaScreen, human; F-box/WD repeat-containing protein 7 (Homo sapiens), Q969H0; AlphaScreen FBW7–phospho-cyclin E peptide binding, activator screen; normalized activity (activation), % at 26.1 µM; hit rate 0.13% among 650,000; in the data active = normalized activity above about 1.9%;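 note: purified mutant Fbw7 with reduced substrate affinity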
# GPR151 activ = activators of human GPR151, primary screen, cell-based, PathHunter beta-arrestin, luminescence; G-protein coupled receptor 151 (Homo sapiens), Q8TDV0; PathHunter beta-arrestin GPR151 cells; activation, % at 11.2 µM; hit rate 1% among 650,000; AID 1508602, 2020; in the data active = activation above about 4.9%;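 note: 0% = median of compound wells and 100% = cells with positive control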
# Target sequence (Q8TDV0 whole entry, looked up): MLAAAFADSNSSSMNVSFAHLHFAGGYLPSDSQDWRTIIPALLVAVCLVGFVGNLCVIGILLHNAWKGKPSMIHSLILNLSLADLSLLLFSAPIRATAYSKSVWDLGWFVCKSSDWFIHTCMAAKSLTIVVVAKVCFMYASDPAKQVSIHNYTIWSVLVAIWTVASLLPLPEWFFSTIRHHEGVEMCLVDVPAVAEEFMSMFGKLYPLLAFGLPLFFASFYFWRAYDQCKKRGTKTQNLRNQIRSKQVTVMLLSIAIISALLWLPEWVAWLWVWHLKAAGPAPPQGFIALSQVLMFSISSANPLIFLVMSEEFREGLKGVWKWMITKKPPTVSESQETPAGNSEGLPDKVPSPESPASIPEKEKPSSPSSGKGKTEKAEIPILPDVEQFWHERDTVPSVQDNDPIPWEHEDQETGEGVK
# GPR151 conf act = GPR151 activators, triplicate retest, confirmation, cell-based, PathHunter beta-arrestin, luminescence; GPR151 PathHunter beta-arrestin cells, 90 min; % of EA-reagent control over plate median; shares compounds with GPR151 activ; activation, % at 11.2 µM; AID 1508609, 2020; 6,700 tested, under 10 active;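 active = mean percent activation across replicates above the confirmation screen cutoff of 4.91%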
# GPR119 ag = GPR119 activators in beta-arrestin cells, counter-screen for GPR151 activator project, cell-based, PathHunter beta-arrestin, luminescence, triplicate; 90 min; 0 = compound-well median, 100 = enzyme-acceptor control; activation, % at 11.2 µM; AID 1508611, 2020; hit rate 0.3% among 6,700; shares compounds with GPR151 activ;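 active = mean percent activation in the counterscreen above 29.09%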;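 note: counterscreen on off-target GPR119 to flag nonselective hits from the GPR151 activator screen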
# * = called active by the depositor; / = no result shown.
SMILES,TEAD-YAP block,MITF inh,FBW7 activator,GPR151 activ,GPR151 conf act,GPR119 ag
Cc1ccc(NC(=O)CN2Cc3ccccc3C2=O)cc1,-12,-4,0,-1,/,/
CCOc1ccc(C(=O)Nc2ccc(-c3nc4ncccc4o3)cc2)cc1Br,4,12,2,-1,/,/
O=S(=O)(c1ccccc1)N1CCC(N2CCCCCC2)CC1,1,28,0,2,/,/
Cc1cc(S(=O)(=O)NC2CCCCC2)ccc1OCC(=O)Nc1ccccc1F,-8,6,1,5.0*,1,13
COc1ccc(-n2c(SCc3cc(=O)n4cc(Cl)ccc4n3)nc3ccsc3c2=O)cc1,3,12,0,-1,/,/
CCN(c1ccccc1)S(=O)(=O)c1ccc(F)c(C(=O)Nc2ccc(OC)cc2)c1,5,14,0,8.7*,-2,-15
CCCOc1ccc(-c2nc3s/c(=C4\C(=O)N(C)c5ccccc54)c(=O)n3n2)cc1,-6,-2,1,0,/,/
CCOc1ccccc1N(C)C(=O)Cc1c(C(=O)O)[nH]c2ccccc12,9,-4,0,1,/,/
Nc1c(C(=O)Nc2ccc(F)cc2)sc2nc(-c3ccc4c(c3)OCO4)ccc12,-13,-15,0,0,/,/
CC(=O)N(C)c1ccc(NC(=O)Cc2cccc3ccccc23)cc1,12,12,0,0,/,/
CN1CCN(/N=C/C2=C(O)CC(C)(C)CC2=O)CC1,-1,23,1,8.4*,0,4
CC1CCCC(NS(=O)(=O)c2cc3c(cc2Cl)NC(=O)CO3)C1C (stereo unspecified),4,14,0,7.8*,0,6
Cc1ccn(CCC(=O)NCC2Cc3cc(-c4cnccn4)cc(Cl)c3O2)n1 (stereo unspecified),-1,-9,0,12*,1,16
Cc1cc(C)cc(NC(=O)NC2CCNCC2)c1,-1,2,0,8.2*,0,-3
N#CC1=C(N)N(c2cccc(C(F)(F)F)c2)C2=C(C(=O)CCC2)C1c1ccc2c(c1)OCO2 (stereo unspecified),-5,11,0,5.0*,1,8
COc1ccc(CC(=O)Nc2cc(Nc3ccccc3-c3ncccn3)c(C(F)(F)F)cn2)cc1,-4,-3,0,1,/,/
COc1ccc(-c2cc(-c3cccnc3)c(C#N)c(N)n2)cc1,-3,-4,0,0,/,/
CCOc1cc(C)c(C(C)C)cc1S(=O)(=O)N(CC)CC,2,-9,0,16*,0,-1
Cn1c(=O)n(C)c2cc(S(=O)(=O)Nc3cccc(C(F)(F)F)c3)ccc21,1,-12,0,5.1*,-1,7
O=C(Nc1ccc(-c2nc3ccc(NC(=O)c4ccccc4)cc3[nH]2)cc1)c1ccccc1,-43,6,0,1,/,/
COC(=O)[C@H](Cc1ccccc1)NC(=O)c1cc(COc2c(F)cccc2F)on1,-31,13,0,5.6*,1,-5
O=C(c1ccc2c(c1)OCO2)N1CCN(c2ccc(Cl)cc2)CC1,-6,17,0,5.5*,3,-2
NC(=O)c1c(NC(=O)Cn2nnc(-c3ccccc3Cl)n2)sc2c1CCCC2,14,6,0,6.4*,0,-4
COc1cc2c(cc1OC)C(COc1ccc(F)cc1)NCC2 (stereo unspecified),6,1,0,7.1*,0,1
CCOC(=O)c1ccc(-n2c(C)cc(/C=N/Nc3ccccn3)c2C)cc1,-24,8,0,1,/,/
SMILES,TEAD-YAP block,MITF inh,FBW7 activator,GPR151 activ,GPR151 conf act,GPR119 ag
O=C(Cn1nc2sc3ccccc3n2c(=O)c1=O)c1ccc(Cl)cc1,0,-1,0,1,/,/
Nc1ccc(C(=O)NNc2c(Cl)cc(Cl)cc2Cl)cc1,-4,-3,0,0,/,/
CN1CCN(Cc2ccc(NC(=O)NCc3cccc4ccccc34)cc2)CC1,6,-11,0,7.0*,1,0
COc1ccc(CCn2c(=O)[nH]c3cc(C(=O)NCc4ccco4)ccc3c2=O)cc1OC,3,9,0,6.1*,0,-4
CCN(CC)C(=O)CSc1nc2ccccc2c(=O)n1CCCN1CCCCC1,7,1,0,2,/,/
O=C(NCCN1CCOCC1)c1cc(-c2ccco2)on1,-35,15,0,0,/,/
CCCN(CCC)C(=O)CSc1nc2n[nH]c(C)c2c(=N)n1-c1cccc(C)c1,-20,16,0,0,/,/
Cc1nnc(N/N=C/c2cc(C)n(-c3ccc(F)cc3)c2C)n1N,10,0,0,6.3*,-1,-14
Cn1c2ccccc2c2nnc(SCC(=O)c3ccccc3)nc21,1,-17,0,5.5*,0,-3
COc1cc(OC)c(CN2CCC(CO)(CCOc3ccccc3)CC2)c(OC)c1,11,9,0,5.4*,-1,-12
O=C(NNS(=O)(=O)c1ccc(Br)cc1)c1ccccc1,6,7,1,5.4*,0,-8
COc1ccc(-c2csc(NC(=O)c3ccccc3Oc3ccccc3)n2)cc1OC,2,8,0,0,/,/
CCOC(=O)c1sc(-c2ccccc2)cc1NC(=O)c1cc2ccccc2cc1OC,-20,-11,0,-1,/,/
COc1cc(CN2CCN(Cc3cccc(C)c3)CC2)cc(OC)c1O,-6,46,0,0,/,/
CC1CCCCN1c1ncccc1C(=O)NC1CCCC1 (stereo unspecified),-4,30,0,6.4*,1,4
Cc1cc2c(cc1S(=O)(=O)NC1CCCC(C)C1C)OCC(=O)N2 (stereo unspecified),-9,-11,0,0,/,/
Nc1nnc(-c2ccc(C(=O)O)cc2)s1,-5,5,0,7.6*,1,0
CCN(c1ccccc1)c1ncnc2c1cnn2C,-9,8,0,5.0*,0,3
O=C(CCCN1C(=O)c2cccnc2C1=O)Nc1ccccc1F,-6,11,0,-1,/,/
S=C(NC1CCCCC1)N1CCn2cccc2C1c1cccs1 (stereo unspecified),-7,6,0,4,/,/
COc1ccc(OC)c(C(O)P(=O)(OCC(C)C)OCC(C)C)c1 (stereo unspecified),2,-4,1,-1,/,/
COc1cccc(-n2nnc3c(=O)n(CC(=O)NCc4ccccc4)cnc32)c1,1,12,0,0,/,/

# Source: PubChem
